Test results published in PubChem BioAssay.
Activity calls are given as the source filed them.

Columns and labels:
Albumin (Bos taurus) = Albumin (Bos taurus) (UniProt P02769); assay: compounds binding labelled BSA control protein – biochemical, small-molecule microarray, Alexa647 label, 635/667 nm fluorescence, artefact control for SMM control protein annotation, profiling panel (AID 1118); settings: BSA-A647 binding, fluorescence 635 nm, higher = more signal;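 also: score merges 667 nm emission intensity and signal-to-noise per printed compound spot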
Chain of Albumin (Bos taurus) (P02769 whole entry, looked up): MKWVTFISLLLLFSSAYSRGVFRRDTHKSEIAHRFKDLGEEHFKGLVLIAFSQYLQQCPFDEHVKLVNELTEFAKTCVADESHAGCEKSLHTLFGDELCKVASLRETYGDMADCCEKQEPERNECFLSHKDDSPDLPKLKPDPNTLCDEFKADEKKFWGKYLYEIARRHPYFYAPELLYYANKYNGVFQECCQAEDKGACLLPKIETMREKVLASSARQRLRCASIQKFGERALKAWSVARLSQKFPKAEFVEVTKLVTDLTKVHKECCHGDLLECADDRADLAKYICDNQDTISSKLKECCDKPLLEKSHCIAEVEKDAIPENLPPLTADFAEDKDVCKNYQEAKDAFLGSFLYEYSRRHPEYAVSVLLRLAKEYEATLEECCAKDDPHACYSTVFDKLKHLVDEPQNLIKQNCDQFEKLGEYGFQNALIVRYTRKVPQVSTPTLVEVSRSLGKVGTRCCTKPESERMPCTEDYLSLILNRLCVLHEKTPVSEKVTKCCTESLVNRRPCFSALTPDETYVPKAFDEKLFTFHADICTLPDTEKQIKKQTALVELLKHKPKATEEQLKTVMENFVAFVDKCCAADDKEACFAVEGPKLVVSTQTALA

[1] = probe aXIP binding to arrayed compounds – biochemical, NeuroSMM set, 635/667 nm fluorescence, primary screen (AID 1119); settings: small-molecule microarray, higher = more signal, called active from +8 up or from −8 down;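 also: probe is the protein aXip251-270 applied at 1 µg/mL to compound-printed slides; binding of probe to printed compounds measured as 667 nm fluorescence plus signal to noise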
[2] = probe aNOTCH3 binding on compound microarray – biochemical, small-molecule microarray, 635/667 nm fluorescence, primary screen (AID 1120); settings: higher = more signal;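 also: probe is a biotin-tagged antibody raised against NOTCH3 rather than NOTCH3 protein; score merges spot fluorescence near 667 nm with spot signal to noise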
[3] = probe aNOTCH2 binding on compound microarray – biochemical, small-molecule microarray, 635/667 nm fluorescence, primary screen (AID 1121); settings: higher = more signal;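 also: score merges feature fluorescence read at 667 nm with its signal to noise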
[4] = target: Carbonic anhydrase 2 (Homo sapiens) (UniProt P00918); assay: compounds binding carbonic anhydrase 2 – biochemical, small-molecule microarray, Alexa647-labelled CAII, profiling panel (AID 1122); settings: CAII-A647 binding fluorescence, higher = more signal
[5] = COS7 lysate on small-molecule microarray, probe aHis, 635 nm (AID 1123); settings: COS7 cell lysate, fluorescence, higher = more signal;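 also: z-score combines 667nm fluorescence intensity with signal-to-noise per printed compound spot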
[6] = probe aLAP1 signal on lysate-treated microarray – cell lysate, small-molecule microarray, COS7 lysate, primary screen (AID 1124); settings: probe aLAP1, fluorescence, higher = more signal;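 also: lysate comes from COS7 cells expressing LAP1 and is applied at 0.3 µg/mL; score merges spot fluorescence near 667 nm with signal-to-noise over triplicate slides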
Sam68 (KHDRBS1) = assay: compounds binding KHDRBS1 protein – biochemical, small-molecule microarray, 635 nm fluorescence, primary screen (AID 1125); settings: higher = more signal;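 also: score merges 667 nm channel intensity with signal to noise over triplicate slides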
[7] = test system: Chordin-like protein 2 (CHRDL2); assay: compounds binding chordin-like 2 – biochemical, small-molecule microarray, 635 nm fluorescence, primary screen (AID 1126); settings: fluorescence 635 nm, higher = more signal;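 also: printed compound slides probed with Chrdl2 protein at 4 µg/mL for 1 h at 4 C; score merges 667 nm emission intensity with signal to noise over three replicate slides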
[8] = target: Concanavalin-A (Canavalia ensiformis) (UniProt P02866); assay: compounds binding concanavalin A lectin – biochemical, small-molecule microarray, Alexa647 label, 635 nm, artefact control for SMM control protein annotation, primary screen (AID 1127); settings: ConA-A647 binding fluorescence, higher = more signal;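 also: z combines 667 nm emission intensity with signal-to-noise across three replicate slides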
Chain of Concanavalin-A (Canavalia ensiformis) (P02866 whole entry, looked up): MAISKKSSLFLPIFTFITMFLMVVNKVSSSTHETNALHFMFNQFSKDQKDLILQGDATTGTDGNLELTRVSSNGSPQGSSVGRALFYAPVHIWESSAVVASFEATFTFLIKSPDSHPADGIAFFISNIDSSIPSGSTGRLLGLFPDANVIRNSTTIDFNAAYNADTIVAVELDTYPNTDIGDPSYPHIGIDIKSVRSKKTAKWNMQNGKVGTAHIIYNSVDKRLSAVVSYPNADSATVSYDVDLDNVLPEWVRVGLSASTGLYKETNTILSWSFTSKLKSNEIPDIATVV

[9] = compounds binding Alexa647 anti-His antibody – biochemical, small-molecule microarray, 635 nm fluorescence, artefact control for SMM control protein annotation, primary screen (AID 1128); settings: higher = more signal;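 also: score merges feature fluorescence with signal-to-noise for each printed compound spot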
[10] = test system: Human papillomavirus type 1a E7 protein (residues 1-88); assay: HPV1a E7 small-molecule binders, primary screen, biochemical, small-molecule microarray, residues 1-88, 635 nm (AID 1129); settings: small-molecule microarray binding, fluorescence 635 nm; higher = more signal
[11] = target: Focal adhesion kinase 1 (Homo sapiens) (UniProt Q05397); assay: PTK2 protein binding on printed compound slides – biochemical, small-molecule microarray, 635/667 nm fluorescence, BSA, DTT, primary screen (AID 1130); settings: 635 nm fluorescence, higher = more signal;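 also: composite of spot emission at 667 nm and signal to noise over triplicate slides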
Chain of Focal adhesion kinase 1 (Homo sapiens) (Q05397 whole entry, looked up): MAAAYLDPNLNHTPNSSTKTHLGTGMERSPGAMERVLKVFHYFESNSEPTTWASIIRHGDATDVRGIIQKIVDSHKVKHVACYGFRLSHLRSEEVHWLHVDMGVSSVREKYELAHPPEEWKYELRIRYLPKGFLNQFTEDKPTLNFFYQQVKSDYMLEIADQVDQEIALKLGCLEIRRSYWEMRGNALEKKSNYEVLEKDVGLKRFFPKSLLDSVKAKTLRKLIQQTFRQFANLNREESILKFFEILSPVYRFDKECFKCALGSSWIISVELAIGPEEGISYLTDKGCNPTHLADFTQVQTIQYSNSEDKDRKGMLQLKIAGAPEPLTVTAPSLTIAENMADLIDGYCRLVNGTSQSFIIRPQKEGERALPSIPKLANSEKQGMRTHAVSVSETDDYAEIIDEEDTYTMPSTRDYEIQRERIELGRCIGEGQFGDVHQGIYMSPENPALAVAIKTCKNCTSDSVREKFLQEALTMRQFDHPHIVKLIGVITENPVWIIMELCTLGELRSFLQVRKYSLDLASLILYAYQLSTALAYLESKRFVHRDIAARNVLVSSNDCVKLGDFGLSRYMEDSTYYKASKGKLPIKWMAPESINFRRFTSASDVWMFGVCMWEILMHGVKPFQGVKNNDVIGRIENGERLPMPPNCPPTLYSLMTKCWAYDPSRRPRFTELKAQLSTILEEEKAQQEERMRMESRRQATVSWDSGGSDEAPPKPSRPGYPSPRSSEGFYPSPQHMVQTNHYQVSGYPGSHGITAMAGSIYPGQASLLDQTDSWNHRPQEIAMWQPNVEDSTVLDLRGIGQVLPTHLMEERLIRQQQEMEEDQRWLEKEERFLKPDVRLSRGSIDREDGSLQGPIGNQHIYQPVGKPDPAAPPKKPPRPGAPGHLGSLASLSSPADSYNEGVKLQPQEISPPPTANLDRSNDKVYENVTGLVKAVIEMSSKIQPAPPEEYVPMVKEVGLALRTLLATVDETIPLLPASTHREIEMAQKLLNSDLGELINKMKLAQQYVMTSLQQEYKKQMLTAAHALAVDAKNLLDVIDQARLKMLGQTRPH

[12] = test system: Fibrinogen (Alexa647-labelled); assay: Alexa647-fibrinogen binding to printed small molecules – biochemical, small-molecule microarray, 635/667 nm fluorescence, artefact control for SMM control-protein annotation, profiling panel (AID 1131); settings: fibrinogen-A647 binding fluorescence, higher = more signal;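 also: z-score merges 667 nm fluorescence with per-spot signal-to-noise over triplicate slides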
[13] = target: Follistatin (Homo sapiens) (UniProt P19883); assay: FST protein binding to printed compounds – biochemical, small-molecule microarray, 635/667 nm fluorescence, primary screen (AID 1132); settings: 635 nm fluorescence, higher = more signal
Chain of Follistatin (Homo sapiens) (P19883 whole entry, looked up): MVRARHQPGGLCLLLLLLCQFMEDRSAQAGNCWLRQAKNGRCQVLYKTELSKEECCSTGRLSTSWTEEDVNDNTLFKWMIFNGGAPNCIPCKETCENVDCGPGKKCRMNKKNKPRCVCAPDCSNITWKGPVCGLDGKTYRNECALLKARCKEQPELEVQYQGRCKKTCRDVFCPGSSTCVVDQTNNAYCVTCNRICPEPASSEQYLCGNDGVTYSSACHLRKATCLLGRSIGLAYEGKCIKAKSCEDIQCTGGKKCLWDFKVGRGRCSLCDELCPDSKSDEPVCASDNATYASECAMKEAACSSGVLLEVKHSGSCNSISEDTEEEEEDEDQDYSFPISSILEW

[14] = target: Fibroblast growth factor 2 (Homo sapiens) (UniProt P09038); assay: basic fibroblast growth factor binding to printed compounds – biochemical, small-molecule microarray, 635/667 nm fluorescence, primary screen (AID 1133); settings: FGF2, fluorescence 635/667, higher = more signal
Chain of Fibroblast growth factor 2 (Homo sapiens) (P09038 whole entry, looked up): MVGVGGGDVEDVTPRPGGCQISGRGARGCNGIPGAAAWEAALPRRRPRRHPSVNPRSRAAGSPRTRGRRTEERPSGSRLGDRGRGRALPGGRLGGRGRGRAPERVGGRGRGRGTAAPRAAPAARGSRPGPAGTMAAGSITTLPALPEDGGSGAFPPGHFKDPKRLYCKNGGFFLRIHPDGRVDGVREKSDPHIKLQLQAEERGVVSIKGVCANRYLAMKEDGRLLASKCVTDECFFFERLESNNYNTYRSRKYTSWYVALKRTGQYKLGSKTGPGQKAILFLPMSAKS

[15] = JC-1 mitochondrial potential readout, lung cancer cells – cell-based, A549, JC-1 fluorescence, basal, 24 h, 100 nL, profiling panel (AID 1138); settings: higher = more signal;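 also: A549 lung adenocarcinoma cells under basal conditions with no added stimulus; test concentration not given here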
Lefty1 = Lefty1 protein binding to printed compounds – biochemical, small-molecule microarray, 635/667 nm fluorescence, primary screen (AID 1139); settings: fluorescence 635/667, higher = more signal
[16] = test system: wheat germ agglutinin (Triticum aestivum), Alexa647-labelled; assay: Alexa647-WGA lectin binding to printed small molecules – biochemical, small-molecule microarray, 635/667 nm fluorescence, artefact control for SMM control-protein annotation, profiling panel (AID 1140); settings: WGA-A647 binding, 635 nm fluorescence, higher = more signal;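 also: score merges 667 nm feature emission with signal to noise over triplicate slides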
[17] = target: Luciferin 4-monooxygenase (Photinus pyralis) (UniProt P08659); assay: inhibition of purified Photinus pyralis luciferase – biochemical, luminescence, purified enzyme, 2006 set, primary screen (AID 1141); settings: purified firefly luciferase, SteadyGlo luminescence, 30 min; higher = more signal, called active from +8 up or from −8 down;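 also: cell-free assay with purified firefly luciferase at 100 ng per well in PBS; test concentration not given here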
Chain of Luciferin 4-monooxygenase (Photinus pyralis) (P08659 whole entry, looked up): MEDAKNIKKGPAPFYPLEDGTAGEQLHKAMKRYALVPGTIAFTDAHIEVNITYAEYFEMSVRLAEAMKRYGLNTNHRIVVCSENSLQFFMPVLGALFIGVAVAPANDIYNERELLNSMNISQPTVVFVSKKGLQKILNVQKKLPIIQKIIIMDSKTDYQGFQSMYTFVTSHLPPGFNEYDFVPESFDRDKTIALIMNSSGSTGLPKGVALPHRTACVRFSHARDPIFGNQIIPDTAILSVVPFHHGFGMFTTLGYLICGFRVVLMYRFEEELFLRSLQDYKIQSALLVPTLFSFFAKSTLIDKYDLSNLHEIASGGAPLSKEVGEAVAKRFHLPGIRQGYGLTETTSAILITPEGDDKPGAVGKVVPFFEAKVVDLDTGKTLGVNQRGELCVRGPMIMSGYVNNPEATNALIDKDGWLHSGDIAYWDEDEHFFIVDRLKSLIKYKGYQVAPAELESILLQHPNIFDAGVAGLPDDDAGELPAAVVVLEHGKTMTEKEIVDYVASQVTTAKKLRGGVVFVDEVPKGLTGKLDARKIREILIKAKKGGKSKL

SMILES | composite z-score (Albumin (Bos taurus)) | composite Z-score [1] | composite z-score [2] | composite z-score [3] | composite z-score [4] | composite z-score [5] | composite z-score [6] | composite z-score (Sam68 (KHDRBS1)) | composite z-score [7] | composite z-score [8] | composite z-score [9] | composite z-score [10] | composite z-score [11] | composite z-score [12] | composite z-score [13] | composite z-score [14] | z-score [15] | composite z-score (Lefty1) | composite z-score [16] | z-score [17]
C=CCOC(=O)[C@H]1[C@@H]2C(=O)O[C@@H](c3ccccc3)[C@@H](c3ccccc3)N2[C@@H](c2ccc(OCCOC(=O)[C@@H]3C[C@@H]4C(=O)N[C@@H](Cc5ccccc5)C(=O)N4[C@@H]3c3ccc(O)cc3)cc2)[C@]12C(=O)Nc1ccc(I)cc12 | -0.257 | 0.661 (inactive) | 0.698 | -0.092 | 0.218 | 1.33 | -0.052 | 1.16 | 0.915 | 0.92 | 1.15 | 1.15 | 0.307 | -0.0558 | 1.4 | 1.25 | -1.28 | 0.924 | 0.0495 | -0.409 (inactive)
CCOC(=O)C[C@H]1[C@H](OC(=O)c2ccc(-c3ccccc3)cc2)[C@@H](NC(=O)C2CCCCC2)c2cc(OCCCO)ccc2N1C(=O)Cc1ccc(OC)cc1 | 0.561 | 0.204 (inactive) | -0.0362 | -0.182 | -0.0434 | 0.405 | 0.652 | 0.496 | 0.0463 | -0.361 | 0.132 | 0.365 | 0.106 | 0.267 | 0.2 | 0.345 | 0.47 | 0.867 | 0.229 | 0.347 (inactive)
C=C[C@H](C)[C@@H](OC(=O)Nc1ccc(SC)cc1)c1ccc(OCCO)cc1 | 0.312 | 0.794 (inactive) | 0.137 | -0.0008 | 0.397 | 1.59 | 0.471 | 0.157 | 0.28 | 0.272 | 2.21 | 1.14 | 0.461 | -1.15 | 0.629 | 0.2 | -1.8 | 0.265 | 0.827 | -7.41 (inactive)
Cc1ccc(S[C@]2(C(=O)NCc3ccccc3)CC(=O)N(Cc3ccccc3C(F)(F)F)[C@@H]2c2ccc(CO)cc2I)cc1 | 0.269 | -0.915 (inactive) | -0.242 | -0.0417 | 0.815 | 1.2 | 1.04 | -0.0245 | -0.175 | -0.546 | 1.53 | -0.645 | 0.258 | -0.201 | 0.0443 | -0.402 | 1.28 | -1.25 | 0.0776 | -0.913 (inactive)
COCCOC(=O)N1C(=O)[C@@]2(c3cc(C#CCNC(N)=O)ccc31)[C@H](c1ccccc1OCCO)N1[C@H](c3ccccc3)[C@H](c3ccccc3)OC(=O)[C@H]1[C@@H]2C(=O)N1CCCCCCC1 | 0.0576 | 0.627 (inactive) | 0.0556 | -0.121 | 0.447 | 0.75 | 1.41 | 1.32 | 0.354 | 1.12 | 0.364 | 1.17 | 0.183 | 0.858 | 1.28 | 0.937 | -1.51 | 0.76 | 1.13 | -0.193 (inactive)
COC(=O)[C@@]1(Cc2ccc(OC)cc2)[C@@H]2[C@@H](CC(=O)[C@H]2CC(=O)C(=O)N(C)C)CN1C(=O)c1ccccc1 | 0.964 | 0.289 (inactive) | 1.52 | 0.732 | 0.617 | 3.17 | 0.505 | 1.32 | -0.875 | 1.13 | 2.06 | 1.24 | 0.462 | 1 | 0.594 | 0.153 | 0.257 | -0.477 | 1.34 | -0.273 (inactive)
C=C(C(=O)CC[C@@H](OC(=O)c1ccccc1-c1ccccc1C(=O)O)c1ccc(CO)o1)C(C)C | -0.41 | 0.0692 (inactive) | -0.0858 | -0.112 | 0.75 | 0.163 | 0.464 | 0.754 | 0.386 | 0.278 | 0.546 | 0.434 | -0.304 | 0.876 | 1.39 | 1.76 | 0.475 | 1.51 | 0.707 | -3.22 (inactive)
C[C@]1(C(=O)O)c2ccccc2C(=O)N(Cc2cc(C(F)(F)F)cc(C(F)(F)F)c2)[C@H]1c1ccc(CO)cc1 | 0.514 | 0.365 (inactive) | 0.0426 | -0.106 | 0.728 | 0.516 | -0.178 | 0.666 | -0.833 | 0.928 | -0.41 | -0.129 | 0.0797 | 0.844 | 0.82 | -0.354 | -0.401 | 1.02 | 0.861 | 1.01 (inactive)
O=C1O[C@H](c2ccccc2)[C@H](c2ccccc2)N2[C@H]1[C@@H](C(=O)Nc1nc3ccccc3s1)[C@]1(C(=O)Nc3ccccc31)[C@H]2c1ccccc1OCCO | 0.939 | 0.417 (inactive) | 0.0242 | -0.014 | 0.393 | 2.24 | 0.921 | 1.29 | -0.131 | 0.668 | 1.71 | 0.813 | 0.832 | 0.966 | 0.453 | 0.64 | -1.84 | 0.0835 | 1.02 | 0.389 (inactive)
Cc1ccc(S(=O)(=O)N2[C@@H](c3ccccc3)C(C(=O)O)=C[C@H]2C(C)(C)C)cc1 | 1 | 0.882 (inactive) | 0.178 | 0.0458 | 0.756 | 2.82 | 0.827 | 1.3 | -0.301 | 1.17 | 1.43 | 1.18 | 1.31 | 0.651 | 0.804 | -0.0977 | -1.04 | 0.576 | 1.31 | 1.19 (inactive)
COC(=O)C(CC#Cc1ccc2c(c1)[C@]1(C(=O)N2)[C@H](C(=O)N2CCN(c3ncccn3)CC2)[C@H]2C(=O)O[C@H](c3ccccc3)[C@H](c3ccccc3)N2[C@@H]1c1ccc(O)cc1)C(=O)OC | -0.542 | 0.939 (inactive) | 0.972 | 0.279 | 0.636 | 2.38 | 0.97 | 1.28 | 1.08 | 1.21 | 1.19 | 1.25 | 0.904 | 0.951 | 1.43 | 1.57 | -0.877 | 1.03 | 1.36 | -0.178 (inactive)
